# Most compounds without a hit are left out; they make up all but 4.6% or so of the library.
# HSF1 inhib: HSF1 inhibition. NIH3T3-HGL HSE-luciferase, MG132-induced, luminescence 8 h; stronger effect = lower value. activity change, negative = inhibition, % at 7.5 µM (by protocol). 0.77% of 300,000 active. AID 2098;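 active means more than half of replicate wells show activity change below -50%, luminescence cut by over half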;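 further: luciferase reports HSF-1 transcriptional activity via heat shock element; 0% = median of DMSO wells and -100% = zero luminescence signal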
# AHR activator: human AHR activation | P35869 | AHR-responsive luciferase reporter cells, luminescence | activation, % at 5 µM | 2.5% of 320,000 active | AID 2796; in the data active means activation above about 47%;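 further: 0% = vehicle wells and 100% = reference agonist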
# Target sequence (P35869 whole entry, looked up): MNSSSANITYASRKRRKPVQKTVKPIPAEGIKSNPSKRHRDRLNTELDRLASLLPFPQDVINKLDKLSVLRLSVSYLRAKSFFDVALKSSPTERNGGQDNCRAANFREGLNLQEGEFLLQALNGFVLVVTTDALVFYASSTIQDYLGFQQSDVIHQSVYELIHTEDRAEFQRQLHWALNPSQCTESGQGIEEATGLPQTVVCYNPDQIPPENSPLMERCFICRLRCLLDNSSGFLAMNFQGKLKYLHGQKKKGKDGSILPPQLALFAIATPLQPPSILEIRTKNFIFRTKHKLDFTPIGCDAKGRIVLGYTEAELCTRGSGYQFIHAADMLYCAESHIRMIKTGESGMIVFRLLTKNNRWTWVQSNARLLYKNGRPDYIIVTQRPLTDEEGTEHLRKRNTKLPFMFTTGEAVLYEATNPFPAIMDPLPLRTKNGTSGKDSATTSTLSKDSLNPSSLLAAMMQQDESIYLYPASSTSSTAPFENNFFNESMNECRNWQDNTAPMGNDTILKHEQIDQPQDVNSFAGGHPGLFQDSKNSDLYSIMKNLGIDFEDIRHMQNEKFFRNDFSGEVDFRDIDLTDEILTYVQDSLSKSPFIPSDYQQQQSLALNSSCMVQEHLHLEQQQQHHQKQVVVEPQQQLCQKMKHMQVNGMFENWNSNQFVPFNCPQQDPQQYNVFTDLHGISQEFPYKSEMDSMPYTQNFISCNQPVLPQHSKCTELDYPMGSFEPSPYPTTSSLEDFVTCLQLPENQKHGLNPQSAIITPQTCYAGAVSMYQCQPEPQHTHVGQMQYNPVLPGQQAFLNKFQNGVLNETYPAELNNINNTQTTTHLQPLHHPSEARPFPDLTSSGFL
# HSF1 activator: increases HSF-1 driven luciferase reporter signal | NIH3T3-HGL HSF-1 luciferase reporter, MG132, 8 h; 100% = twice DMSO control signal | activation, % at 9 µM | 1.7% of 300,000 active;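 active means mean replicate activation of at least 50% with a set share of replicates each reaching 50%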;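 further: 0% = median of the neutral control wells and 100% = twice that signal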
# GAA850 FXN act: increases GAA850 frataxin promoter reporter activity | activation, % at 6 µM | 0.56% of 360,000 active | HEK293 lucGAA850 FXN promoter luciferase reporter, 24 h; percent of 10 µM SAHA response;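 active means activation above the average of all compounds screened plus 3 SD, cutoff fixed separately per campaign, cut at about 7.5% in these data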;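 further: 0% = DMSO wells and 100% = 10 µM SAHA wells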
# Starred values were filed as active, the others as inactive; ? = inconclusive; / = no result shown.
SMILES,HSF1 inhib,AHR activator,HSF1 activator,GAA850 FXN act
CC(C)SC1=NC(C)(C)C=C(/C=C/c2c(Cl)cccc2Cl)N1,28,8,32,1
Cc1onc(-c2c(F)cccc2Cl)c1C(=O)c1ccccc1,-61*,-1,-71,-1
CCCN1CN(Cc2ccco2)c2nc3ccccc3n2C1,-2,3,3,1
COc1ccccc1Nc1nc(-c2cccc([N+](=O)[O-])c2)cs1,-2,79*,14,3
COc1ccccc1NS(=O)(=O)c1ccc(NC(=O)Cc2cccs2)cc1,14,3,58*,3
O=C(Cc1ccccc1)Nc1nnc(-c2cccs2)s1,14,69*,23,4
CCC(C)(C)N1CC(=O)N(Cc2ccccc2)C(c2ccc(OC)cc2)C1=O (configuration not stated),4,-4,11,1
CCOCCOC(=O)c1ccc(-n2cncn2)nc1,-86*,0,-89,2
CCCCCOc1ccc(CSC(=N)N)cc1[N+](=O)[O-],-1,1,-2,3
COc1ccc(S(=O)(=O)N2CCCCC2)cc1NC(=O)Cn1c(=O)cnc2ccccc21,3,-3,7,1
Cc1ccc(C(=O)Nc2cccnc2)cc1S(=O)(=O)N1CCCCCC1,9,77*,35,1
O=c1[nH]c2ccccc2cc1CN(Cc1cccnc1)S(=O)(=O)c1ccc(Cl)cc1,0,-1,8,-1
c1cc2c(cc1Nc1nc(-c3ccc4c(c3)OCO4)cs1)OCCO2,9,25,13,-4
COc1ccc(-n2ncc3c(NCc4ccco4)ncnc32)cc1,-3,11,0,1
c1ccc(CSc2nnc(-c3ccco3)o2)cc1,12,3,16,2
Cc1ccc(NC(=O)c2ccco2)c(NC(=O)c2ccccc2)c1,-3,28,3,0
COc1ccccc1N(CC(=O)Nc1ccccc1C(=O)N1CCOCC1)S(C)(=O)=O,-5,1,-7,2
CCOc1ccc(N2CC(C(=O)N3CCc4ccccc43)CC2=O)cc1 (configuration not stated),7,15,52*,2
O=C(CN(Cc1ccccc1)C(=O)c1cc2c(s1)CCC2)NCc1cccs1,4,2,5,0
O=C(CCC1CCCN(C(=O)c2ccc3cc[nH]c3c2)C1)NCc1ccc(F)c(F)c1 (configuration not stated),24,5,57*,1
Cc1ccc(NC(=O)CSc2nnc(-c3cccs3)o2)cc1S(=O)(=O)N(C)C,12,56*,-2,/
Cc1nn(-c2ccccc2)c2sc(C(=O)N3CCOCC3)cc12,10,78*,26,1
Cc1cc(C(=O)CSc2nc3ccccc3[nH]2)c(C)n1C,38,3,71*,-2
CC(=O)Nc1ccc(CN2CCC(CO)(CCOc3ccccc3)CC2)cc1,-56*,5,-62,-1
Cc1cc(C(=O)CSc2nc3ccc(Cl)cc3[nH]2)c(C)n1C,12,79*,24,5
SMILES,HSF1 inhib,AHR activator,HSF1 activator,GAA850 FXN act
COc1cccc(N=c2oc3ccc(OC)cc3cc2-c2nc3ccccc3[nH]2)c1,28,53*,54*,4
Clc1ccc(-c2ccnc(-n3cccc3)n2)s1,-2,53*,3,0
COc1cc(/C=C/C(=O)c2ccc3c(c2)OCO3)cc(OC)c1OC,/,14,/,-2
CN(C)c1nc(OCCOC(=O)Nc2ccc(Cl)cc2Cl)nc(N(C)C)n1,-4,-2,10,0
Cc1ccc(-c2cnn(-c3cccc([N+](=O)[O-])c3)c2N)cc1,32,-6,60*,7
O=C(Nc1ccc2oc(-c3ccccc3)nc2c1)c1ccncc1,5,-14,6,-2
CCc1nc2c(OCc3ccccc3C)cccn2c1N(C)C(=O)c1ccc(C)cc1,/,/,/,-3
Cc1ccc(-n2nc(C)c3c(C)c(CCC(=O)NCc4ccccc4)c(C)nc32)cc1,-7,0,-2,2
Cc1ccc(C)c(C(=O)CSc2nc(N)cc(=O)[nH]2)c1,-55*,5,-51,1
CCOC(=O)CC(=O)CSc1nc2c(cc1C#N)CCCCCC2,-6,2,-26,-1
CCCC(=O)Nc1nn(C)c2nc3c(C)cccc3cc12,6,8,16,0
COc1cn(-c2ccccc2)nc1C(=O)Nc1ccccc1,12,10,15,2
Cc1ccc(C(=O)Nc2ncc(Cc3ccccc3)s2)o1,23,41,54*,0
O=C1/C(=C/Nc2cccc([N+](=O)[O-])c2)CCc2ccccc21,37,40,73*,3
O=C(c1cccn2c(=O)c3cc(Br)ccc3nc12)N1CCN(c2ccccn2)CC1,/,74*,/,1
O=C(Nc1nc2ccccc2[nH]1)c1cc2ccccc2o1,21,56*,34,3
Cc1ccn2c(C(=O)N/N=C\c3ccccc3[N+](=O)[O-])c(C)nc2c1,38,5,78*,-1
O=C(O)c1cc(-c2ccccc2Cl)n(-c2ccccc2)n1,-3,0,10,6
O=C(Cn1cncn1)NCc1ccc(Cl)cc1,14,2,-13,1
O=S(=O)(c1ccc2c(c1)OCCO2)N1CCN(S(=O)(=O)c2ccccn2)CC1,/,0,/,2
FC(F)(F)c1ccc(-c2csc(-c3ccno3)n2)cc1,-2,63*,25,1
Cc1[nH]ccc(=O)c1OCc1ccc(Cl)cc1,9,12,47,2
O=C(Nc1cccnc1)c1ccccc1O,2,54*,-8,1
O=C(CSc1nc(=O)n(CCCN2CCOCC2)c2c1CCCC2)Nc1ccc(F)cc1F,-1,-1,-7,-1
Cc1ccc(Nc2nc(-c3cccnc3)cs2)cc1C,53,54*,38,2
SMILES,HSF1 inhib,AHR activator,HSF1 activator,GAA850 FXN act
Cc1cc(C)nc(Nc2nc(-c3ccccc3)cs2)n1,-20,75*,-25,3
O=C(Nc1nc2ccc(F)cc2s1)C1=COCCO1,-8,48*,-9,-5
C/C(=N\NC(=O)C(O)(c1ccccc1)c1ccccc1)c1ccc(C)o1,1,2,-13,0
Cc1nnc(N/N=C\c2ccc(-c3ccccc3[N+](=O)[O-])o2)n1N,36,61*,80*,1
Cc1ccc(SCC(=O)NCCc2ccccc2)cc1,12,1,16,0
Cc1ccc(/C=C2\SC(=S)N(CCC(=O)NNS(=O)(=O)c3ccc(C)cc3)C2=O)cc1,15,0,64*,2
c1cncc(-c2nc3cc4ccccc4cc3[nH]2)c1,13,56*,?,2
Cc1ccsc1C1NC(=O)c2c(sc3c2CCCC3)N1 (configuration not stated),20,114*,36,3
S=c1[nH]c(-c2ccc(Br)cc2)cn1CCc1ccccc1,26,16,62*,3
O=C(Oc1oc(-c2ccco2)nc1C=Nc1ccccc1)c1ccco1,6,2,-2,0
COc1ccc(CC(=O)Nc2cc(S(=O)(=O)N3CCOCC3)ccc2N2CCCC2)cc1OC,/,-1,/,2
CCC(C)NC(=O)c1cc2c(=O)n3cccc(C)c3nc2s1 (configuration not stated),-7,65*,10,2

# High-throughput results: PubChem BioAssay, several laboratories
